Assay outcomes deposited in PubChem by National Center for Advancing Translational Sciences (NCATS).
ELG1 genotoxic – inducers of genotoxicity in HEK293T ELG1-luciferase cells; HEK293T ELG1-luciferase reporter, luminescence, 16 h; Potency, µM (titrated, usually from 46 µM), actives largely listed as activators; actives 1.3% (n = 330,000); AID 504466; also: nearly all actives have a fitted effect of over 60% in size
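Genotoxicity was scored as increased ELG1-luciferase reporter signal, measured by ONE-Glo luminescence (30 min, room temperature). Compound or vehicle exposure of the HEK293T reporter cells lasted 16 hr at 37°C.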
Rab9 prom act – activates the Rab9 promoter; actives 2.8% (n = 320,000); Huh7 Rab9 promoter-luciferase reporter, luminescence, 24 h; AID 485297; Potency, µM (top dose mostly 9.22 µM), actives largely listed as activators; also: nearly all actives have a fitted effect of over 60% in size
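Cell-based reporter: Huh7 stable for Rab9 promoter-driven luciferase, plated in reduced-serum medium with 10% FBS at 1500 cells/well, compound-treated 24 h at 37 °C, luminescence read after 10 min reagent.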
SMN2 splice enh – SMN2 splice variant enhancement. HEK293 SMN2-luciferase splicing reporter, luminescence, 30-36 h. Potency, µM (highest dose often 46.1 µM), most hits filed as activators. actives 2.8% (n = 210,000). AID 1458; also: nearly all actives have a fitted effect of over 55% in size
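HEK293 cells carry an SMN2 […]–luciferase reporter in which exon 7 inclusion puts luciferase in frame. Cells were plated 10-12 h before compound addition, then incubated 30-36 h at 37C. ONE-Glo luminescence was read; sodium butyrate at 4.5 mM final served as control.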
FLuc modulator – inhibits or activates purified firefly luciferase, miR-21 counter-screen | actives 6.9% (n = 360,000) | AID 588342 | purified FLuc, Km substrates, luminescence inhibition | Potency, µM (top dose mostly 57.5 µM), actives largely listed as inhibitors | P08659; also: nearly all actives have a fitted effect of over 55% in size
Target sequence (P08659 whole entry, looked up): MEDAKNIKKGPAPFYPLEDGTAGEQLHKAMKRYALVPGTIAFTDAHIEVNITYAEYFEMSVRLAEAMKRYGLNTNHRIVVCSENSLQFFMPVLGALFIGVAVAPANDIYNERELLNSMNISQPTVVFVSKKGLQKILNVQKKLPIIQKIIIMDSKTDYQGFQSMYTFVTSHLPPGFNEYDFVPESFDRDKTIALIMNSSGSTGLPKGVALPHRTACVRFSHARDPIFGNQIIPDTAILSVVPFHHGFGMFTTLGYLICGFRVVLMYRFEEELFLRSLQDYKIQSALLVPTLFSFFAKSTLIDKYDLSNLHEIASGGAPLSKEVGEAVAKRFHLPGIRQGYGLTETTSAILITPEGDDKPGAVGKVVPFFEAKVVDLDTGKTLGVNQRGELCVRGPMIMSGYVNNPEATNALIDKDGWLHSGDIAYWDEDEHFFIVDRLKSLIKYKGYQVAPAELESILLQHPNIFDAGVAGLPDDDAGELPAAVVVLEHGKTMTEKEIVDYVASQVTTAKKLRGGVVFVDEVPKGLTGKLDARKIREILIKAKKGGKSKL
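Purified P. pyralis luciferase, 10 nM final, with Km-level 10 uM D-luciferin and 10 uM ATP in 50 mM Tris acetate pH 7.5, 10 mM Mg acetate, 0.01% Tween-20, 0.05% BSA; 6-point qHTS titration about 60 µM downward; luminescence read.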
Luc counter – counter-screen: inhibitors of Kinase-Glo firefly luciferase; Q27757; Kinase-Glo luciferase, ATP luminescence, 8 min; Potency, µM (titrated, usually from 38.3 µM), usual class: inhibitors; actives 0.28% (n = 200,000); also: nearly all actives have a fitted effect of over 60% in size
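Substrate mix (final 50 mM imidazole pH 7.2, 50 mM KCl, 7 mM MgCl2, 10 uM ATP, 0.01% Tween 20, 0.05% BSA) plus pin-tool compound, then Kinase-Glo detection mix; 8 min ambient, luminescence read.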
NPC1 prom act – activators of NPC1 promoter | Huh7 NPC1 promoter luciferase reporter, 24 h | Potency, µM (top dose mostly 9.22 µM), hits mostly activators | actives 2.4% (n = 320,000) | AID 485313; also: nearly all actives have a fitted effect of over 60% in size
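Compounds in DMSO were transferred onto Huh7 NPC1-luciferase reporter cells pre-incubated 2 h; after 24 h at 37 °C, Amplite reagent was dispensed and luminescence recorded 10 min later.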
A number is an active result; [ ] = dose if it differs, or a comment. Shown are actives, neighbours in structure and some others; about 7.3% of the full set was active somewhere. Calls follow the shape of the dose curve; as a rule, active = well fitted curve in the direction sought with a large enough effect; inconclusive = small, poorly fitted or top-dose-only effect, or another doubt; inactive = no such curve, though single readings can be large; an effect the other way counts as inactive or inconclusive.

Screening C=CCc1ccc(OCc2ccc(C(=O)OC)o2)c(OC)c1 returned ELG1 genotoxic 10.3µM, Rab9 prom act 0.501µM, SMN2 splice enh inconclusive, FLuc modulator 7.57µM, Luc counter inactive and NPC1 prom act inconclusive.
`CC(NC(=O)/C=C/c1ccco1)c1nc2ccccc2n1Cc1c(Cl)cccc1Cl` (stereo unspecified) gave ELG1 genotoxic inactive, Rab9 prom act inactive, SMN2 splice enh inactive, FLuc modulator inactive, Luc counter inactive and NPC1 prom act inactive.
COC(=O)CN1C(=O)C(C)(C)c2cc(S(=O)(=O)Nc3ccc(C(C)C)cc3)ccc21 was read as FLuc modulator inactive.
For O=C(CSc1cn(CC(=O)N2CCCCCC2)c2ccccc12)Nc1ccccc1F the results were FLuc modulator inactive.
Cc1cc(C(=O)CSc2ncccn2)c(C)n1-c1cccc(F)c1 was read as ELG1 genotoxic 10.3µM, Rab9 prom act 1.41µM, SMN2 splice enh inconclusive, FLuc modulator 2.39µM, Luc counter inactive and NPC1 prom act 3.55µM.
Screening CC(=O)c1c(C)[nH]c(C(=O)OCC(=O)N2CCc3ccccc32)c1C returned ELG1 genotoxic inactive, Rab9 prom act inconclusive, FLuc modulator inactive and NPC1 prom act 4µM.
`Cc1ccc2c(c1)COc1c3ccc(C(=O)NCCO)cc3nn1-2` gave ELG1 genotoxic 15µM, Rab9 prom act 1µM, FLuc modulator 4.8µM and NPC1 prom act 1.1µM.
COc1ccc(NC(=O)COC(=O)C2CC3C=CC2C3)cc1 (stereo unspecified) was read as ELG1 genotoxic inactive, Rab9 prom act inactive, SMN2 splice enh inactive, FLuc modulator 17µM, Luc counter inactive and NPC1 prom act inactive.
`Cn1ncc(Br)c1C(=O)N/N=C/c1cccc(OC2CSC2)c1` gave ELG1 genotoxic inactive, Rab9 prom act inactive, SMN2 splice enh inactive, FLuc modulator inactive, Luc counter inactive and NPC1 prom act inactive.
Cc1cc(C)n2nc(C(=O)OCC(=O)Nc3ccc4c(c3)OCO4)nc2n1 was read as ELG1 genotoxic inactive, Rab9 prom act inactive, SMN2 splice enh inactive, FLuc modulator inactive, Luc counter inactive and NPC1 prom act inactive.
`CCCCCc1ccc(-c2ccc(/C=C/C(=O)O)cc2)nc1` gave ELG1 genotoxic inconclusive, Rab9 prom act inconclusive, SMN2 splice enh inactive, FLuc modulator 0.38µM, Luc counter inactive and NPC1 prom act inconclusive.
For COc1ccc(CCNC(=O)CCc2c(C)nc3cc(-c4ccccc4OC)nn3c2C)c(OC)c1 the results were SMN2 splice enh inactive and FLuc modulator inactive.
`COc1cc(/C=C(\C#N)C(=O)Nc2cccc(C(=O)O)c2)ccc1OCc1ccc(F)cc1` gave ELG1 genotoxic 20.6µM, Rab9 prom act inactive, FLuc modulator inactive and NPC1 prom act inactive.
For C=C1C=C(C(F)F)n2ncc(C(=O)Nc3ccccc3OCC)c2N1 the results were FLuc modulator inactive.
`O=C(Nc1ccc(Cl)cc1)OCCN1CCN(Cc2ccccc2)CCC1=O` gave Luc counter inactive.
`Cc1ccc(OCC(=O)Nc2ccc3c(c2)OC(F)(F)O3)c([N+](=O)[O-])n1` gave ELG1 genotoxic inactive, Rab9 prom act inactive, SMN2 splice enh inactive, FLuc modulator inactive, Luc counter inactive and NPC1 prom act inactive.
Screening Cc1nnc(N2CCC(C(=O)NCCC(C)C)CC2)c2nn(-c3ccc(Cl)cc3)c(C)c12 returned FLuc modulator inactive.
CCOC(=O)c1c(S(=O)(=O)N2CCCC(C(=O)Nc3ccc(C)cc3C)C2)c(C)n(CC)c1C (stereo unspecified) was read as FLuc modulator inactive.
For COc1ccc(/C=C/c2nnc(NC(=O)C(C)(C)C)s2)cc1 the results were ELG1 genotoxic inactive, Rab9 prom act inactive, FLuc modulator 8.5µM and NPC1 prom act inactive.
Screening O=C(Nc1ccn(Cc2ccc(Cl)cc2)n1)c1ccc2c(c1)OCO2 returned SMN2 splice enh inactive, FLuc modulator 21µM and Luc counter inactive.
`c1cnc2nc(-c3ccc4c(c3)OCO4)cn2c1` gave ELG1 genotoxic inconclusive, Rab9 prom act 2.5µM, FLuc modulator 9.5µM, Luc counter inconclusive and NPC1 prom act inconclusive.
`COc1cccc(/C=C2\CCC(C3CCCC3)C2=O)c1OC` (stereo unspecified) gave ELG1 genotoxic inconclusive, Rab9 prom act 3.98µM, FLuc modulator 1.07µM and NPC1 prom act 2.82µM.
C=Cc1ccccc1Cl was read as SMN2 splice enh inactive.
`CC(=O)Nc1ccc(NC(=O)CSc2ncc(C(=O)Nc3ccc(F)cc3)c(=O)n2C)cc1` gave ELG1 genotoxic inactive, Rab9 prom act inactive, FLuc modulator inconclusive and NPC1 prom act inactive.
`O=c1sc2ccccc2n1Cc1ccccc1` gave ELG1 genotoxic inactive, Rab9 prom act inactive, SMN2 splice enh inactive, FLuc modulator inactive, Luc counter inactive and NPC1 prom act inactive.
Screening COc1ccc(S(=O)(=O)N2CCCCC2)cc1NC(=O)CSc1ncnc2ccccc12 returned ELG1 genotoxic inactive, Rab9 prom act inactive, SMN2 splice enh inactive, FLuc modulator 8.5µM, Luc counter inactive and NPC1 prom act inactive.
Screening CCOc1ccc(NC(=O)Nc2cccnc2)cc1 returned ELG1 genotoxic inconclusive, Rab9 prom act 3.5µM, FLuc modulator 7.6µM and NPC1 prom act inconclusive.
CCOc1ccccc1NC(=O)c1cc(S(=O)(=O)N2CCOCC2)cn1C was read as FLuc modulator inactive.
O=C(O)/C=C/c1cccc(OCc2ccccc2)c1 was read as ELG1 genotoxic inactive, Rab9 prom act inactive, SMN2 splice enh inactive, FLuc modulator 13µM, Luc counter inactive and NPC1 prom act inactive.
Screening CCN(C(=O)c1cc2c(=O)oc3ccccc3c2s1)c1ccccc1F returned FLuc modulator inactive.
Screening COc1ccc(S(=O)(=O)NCC(c2ccco2)N2CCN(c3ccc(F)cc3)CC2)cc1C (stereo unspecified) returned FLuc modulator inactive.
Cc1ccc(N2C(=O)CS(=O)C(c3ccccc3)C2=O)cc1C (stereo unspecified) was read as ELG1 genotoxic inactive, Rab9 prom act inactive, SMN2 splice enh inactive, FLuc modulator 12µM, Luc counter inactive and NPC1 prom act inactive.
